# Screening data: PubChem, several laboratories
# aDG glyco act: increases alpha dystroglycan glycosylation. actives 0.22% (n = 360,000). Pro5-aDG cells, alpha-DG glycosylation AlphaScreen (IIH6); 0% Pro5, 100% B10-LARGE cell signal. activation, % at 10 µM;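 active = activation of at least 8% versus controls, or a plate z-score of at least 8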;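 note: Pro5 are CHO cells carrying HIG-tagged alpha-DG that lacks glycosylation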
# PHOSPHO1 block: PHOSPHO1 (human) inhibition. recombinant PHOSPHO1, absorbance phosphatase assay. inhibition, % at 13.3 µM. actives 1.1% (n = 290,000); in the data active = inhibition above about 60%
# Target sequence (Q8TCT1 whole entry, looked up): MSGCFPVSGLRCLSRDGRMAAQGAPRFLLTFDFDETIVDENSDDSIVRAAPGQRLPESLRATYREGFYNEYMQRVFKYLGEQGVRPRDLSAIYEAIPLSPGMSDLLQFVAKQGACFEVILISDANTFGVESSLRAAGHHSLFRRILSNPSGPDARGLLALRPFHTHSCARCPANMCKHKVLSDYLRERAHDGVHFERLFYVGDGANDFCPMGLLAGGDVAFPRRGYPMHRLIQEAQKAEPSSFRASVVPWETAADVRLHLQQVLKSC
# APOBEC3G inh: APOBEC3G (human) deaminase inhibition; AID 493012; actives 0.28% (n = 330,000); Q9HC16; inhibition, % at 20 µM; recombinant A3G, ssDNA deamination FAM/TAMRA fluorescence;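 active = inhibition of at least 40% at 20 µM, with no more than 30% in the related APOBEC3A deaminase screen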;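 note: plate controls were DMSO wells with A3G for no effect and wells lacking A3G enzyme for full effect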
# APOBEC3A inh: inhibitors of human APOBEC3A DNA deaminase | AID 493011 | inhibition, % at 20 µM | recombinant A3A, FAM/TAMRA ssDNA deamination fluorescence | P31941 | actives 0.41% (n = 330,000);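 active = at least 40% inhibition at 20 µM here, with at most 30% in a related deaminase screen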;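 note: plate controls were A3A with DMSO for no effect and wells lacking A3A enzyme for full effect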
# ALR H2O2 inh: inhibitors of human sulfhydryl oxidase ALR. purified ALR, DTT oxidation, H2O2 HRP-luminol luminescence. P55789. actives 3.8% (n = 290,000). AID 485317. inhibition, % (test concentration not listed);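 active = mean replicate inhibition above about 79%, with every replicate also reaching it, limit read from the data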
# Target sequence (P55789 whole entry, looked up): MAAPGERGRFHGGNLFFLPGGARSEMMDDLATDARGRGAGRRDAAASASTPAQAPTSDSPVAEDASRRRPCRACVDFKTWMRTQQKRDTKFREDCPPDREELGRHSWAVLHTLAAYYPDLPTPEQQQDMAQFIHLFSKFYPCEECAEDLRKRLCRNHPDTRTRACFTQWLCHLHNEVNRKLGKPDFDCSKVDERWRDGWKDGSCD
# rCAG binder: binds r(CAG) RNA repeats | r(CAG) RNA repeat, TO-PRO-1 dye displacement fluorescence | inhibition, % at 3 µM | actives 1.3% (n = 370,000);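 active = inhibition above the plate cutoff, the mean of all test compounds on that plate plus 3 SD, cut at about 35% in these data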;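 note: 0% = DMSO alone and 100% = 100 µM mitoxantrone as full dye displacement; higher means more dye released from RNA so lower well fluorescence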
# An asterisk follows results filed as active; nt = not tested or not shown. Sampled rows, rich in hits. Any-hit rate of the full collection: about 5.4%.
SMILES,aDG glyco act,PHOSPHO1 block,APOBEC3G inh,APOBEC3A inh,ALR H2O2 inh,rCAG binder
Cc1nc(N2CCN(C)CC2)c2c(C)c(C(=O)Nc3ccc(C)c(F)c3)sc2n1,1,-1,-7,-1,96*,-4
O=C1C=CC(=C(c2ccc(O)cc2)c2ccc(O)cc2)C=C1,-1,nt,28,23,99*,15
CCNc1nc(NCC)nc(N/N=C/c2ccc(O)c(O)c2)n1,0,24,-11,-2,99*,0
C[c-]1[c-](C)[c-](C)[c-](C)[c-]1C.[Fe].c1cc2nccc(N3CCCC3)[c-]2c1 (centres undefined),0,11,83,99,94*,9
COC(=O)C1=C(C)N(C)C(=NCc2ccccc2)NC1c1ccccc1 (centres undefined),nt,nt,nt,nt,nt,7
COCCn1c(SCC(=O)Nc2ccc(S(=O)(=O)N3CCOCC3)cc2)nc2ccccc21,0,10,-3,1,nt,-2
O=C(NCc1n[nH]c(=S)n1-c1ccc(Br)cc1)c1ccc(S(=O)(=O)N2CCCC2)cc1,0,-64,6,-4,91*,12
O=C(NC1CCCC1)C1CSCCS(=O)(=O)N1Cc1ccc(F)cc1 (centres undefined),nt,nt,nt,nt,nt,2
Cc1ccc(C(=O)Nc2nnc(-c3ccncc3)o2)cc1,0,17,-13,0,-11,2
COc1ccc(NC(=S)Nc2cc(-c3ccccc3)[nH]n2)cc1Cl,0,69*,2,2,-6,21
O=[N+]([O-])c1ccc(S(=O)(=O)Nc2nc3ccccc3nc2Nc2ccccc2)cc1,0,0,-6,-3,-14,8
O=C(CN1CCN(c2ccc(O)cc2)CC1)NCC(=O)Nc1ccc(F)c(F)c1F,1,nt,13,-1,92*,8
COC(=O)c1ccc(CN2C(=O)c3ccccc3S2(=O)=O)cc1,0,-33,-7,1,0,-4
O=C(C1=C(O)C(=O)N(CCN2CCOCC2)C1c1ccc(Cl)cc1)c1cc2ccccc2o1 (centres undefined),0,45,-3,-5,5,17
CC(=O)CSc1nc2ccc(Nc3nc(N4CCOCC4)nc(N4CCOCC4)n3)cc2s1,0,31,-5,-5,99*,2
Fc1cccc(Cl)c1CNn1cn[nH]c1=S,0,-54,23,-2,82*,3
CC(=O)Nc1ccc(NC(=O)C(C)OC(=O)COc2ccc(Nc3ccccc3)cc2)cc1 (centres undefined),0,nt,6,13,99*,11
O=C1CC(Nc2ccccc2)C(=O)N1c1ccc(N2CCOCC2)cc1 (centres undefined),0,-11,-3,-2,-9,1
CC1=NC2=CC=CC3=NC(C(Cl)(Cl)Cl)=NC(=N1)N23,nt,nt,nt,nt,nt,2
COC(=O)CSc1nc2sc3c(c2c(=O)n1-c1ccccc1)CCN(C)C3,0,25,-4,-3,100*,10
C/C(=N\NC(=O)c1ccncc1)c1ccc(N2CCOCC2)cc1,0,nt,-11,-5,60,3
O=c1cc(Cl)[nH]n(-c2ccccc2)c1=O,0,30,-6,-7,-2,-3
COc1cc(/C=N/NC(=O)C(C)Nc2n[nH]c(=O)[nH]c2=O)ccc1O (centres undefined),0,-2,-3,-2,99*,-2
Cc1ccc(CN2CCCCC(NC(=O)Nc3ccccc3F)C2=O)cc1 (centres undefined),nt,nt,nt,nt,nt,3
COc1ccc(CN2CC(C(N)=O)Oc3ccccc32)cc1F (centres undefined),0,40,-8,-3,98*,1
SMILES,aDG glyco act,PHOSPHO1 block,APOBEC3G inh,APOBEC3A inh,ALR H2O2 inh,rCAG binder
COc1ccc(-n2nnnc2SCc2nc3ccccc3s2)cc1,0,10,2,0,93*,4
C#CCNC(=O)C[C@H]1C[C@@]2(C(=O)OC)C(=C[C@H](C(C)(C)C)O[C@@H]2C)N(Cc2ccc(Cl)cc2Cl)C1=O,nt,nt,nt,nt,nt,2
CCOC(=O)C1=C(C(=O)OCC)C2N(Cc3ccc(Br)cc3)c3ccccc3[C@@]23C[C@@H](C(=O)OC)N(S(=O)(=O)c2ccc(OC)cc2)C3=N1 (some centres undefined),nt,nt,nt,nt,nt,8
CCOCCc1c(O)nc(SCC(=O)N2CCOCC2)[nH]c1=O,0,28,-8,-1,85*,-1
CC1(C)C2CC[C@]3(C)C(CC=C4[C@@H]5C[C@@](C)(CO)[C@@H](O)C[C@]5(C(=O)O)CC[C@]43C)[C@@]2(C)CC[C@@H]1O (some centres undefined),0,nt,-9,-3,nt,nt
O=C(COC(=O)c1ccc(NS(=O)(=O)c2cccs2)cc1)NCc1ccco1,0,0,65,87,5,nt
CCNc1ccc(C(=O)O)cc1N,0,3,-4,0,98*,-3
Cc1ccc(O)c(NC(=O)C2CCCN2C(=O)OCc2ccccc2)c1 (centres undefined),0,20,-7,-6,87*,0
CC1CCCCC1C(=O)N1CCC(Oc2cccnc2)CC1 (centres undefined),nt,nt,nt,nt,nt,-1
COc1ccc(CCC(=O)NCC(c2ccco2)N2CCc3ccccc32)cc1 (centres undefined),0,nt,3,1,87*,-1
CC(C)Cn1c(-c2ccc(Br)cc2)c[nH]c1=S,0,-12,-7,-5,97*,0
CCOC(=O)C(CSCC(=O)c1ccc(Br)cc1)NC(=O)OC(C)(C)C (centres undefined),nt,2,-6,-2,99*,nt
O=S(=O)(c1ccccc1)N1CCCc2nc(-c3ccccc3)ccc21,nt,nt,nt,nt,nt,1
Fc1ccc(C2=Nc3cccc4cccc(c34)N2)cc1,0,16,-5,-2,-27,5
CCN(C[C@H]1N[C@@](C)(C(=O)OC)[C@H]2C(=O)N(Cc3ccccc3)C(=O)[C@@H]12)C(=O)c1ccccc1,0,nt,0,1,nt,-1
COc1cc(/C=N/NC(=S)N/N=C/c2cc(OC)c(OC)c(OC)c2)cc(OC)c1OC,0,-1,-3,-3,88*,11
Cc1cc(NC(=O)CSc2nnc(-c3ccco3)n2Cc2ccccc2)no1,0,4,2,3,-1,-6
O=C(O)CN1C(=O)/C(=C\C(Br)=C\c2ccccc2)SC1=S,0,nt,2,5,9,50*
CC(=O)NNC(=S)NC(=O)c1cccc([N+](=O)[O-])c1,0,58,23,-4,73,0
Cc1ccc(S(=O)(=O)CCC(=O)OCC(=O)c2cc(C)ccc2C)cc1,0,nt,-9,1,-4,-3
C[C@H]1COc2cc(N3CCC[C@@H]3CO)ccc2S(=O)(=O)N1,0,nt,nt,nt,nt,3
COc1ccc(Br)cc1C(=O)Nc1ccc(O)cc1,0,31,-7,-9,99*,2
COc1ccc(CN(Cc2ccc(C(=O)O)cc2)C(=S)Nc2ccccc2C)cc1OC,0,18,-7,-4,nt,2
S=c1[nH]nc(-c2ccccc2)n1Cc1ccccc1,0,105*,32,-3,49,1
